Assay outcomes deposited in PubChem BioAssay by National Center for Advancing Translational Sciences (NCATS).
Most compounds without a hit are left out; they make up all but 21% or so of the library.
DT40 TDP1 no CPT: qHTS for Inhibitors of human tyrosyl-DNA phosphodiesterase 1 (TDP1): qHTS in cells in absence of CPT. Potency, µM (highest dose often 46.2 µM), for the others: top-dose activity change, negative = growth inhibition, hits mostly inhibitors. 420,000 tested, 15% active. DT40 Tdp1-/- hTDP1 cells, no CPT, ATP luminescence, 48 h; note: potency is the fitted concentration of half-maximal effect; % is set by controls: 0 for no effect and ±100 for the full control effect; nearly all actives have a fitted effect of over 55% in size
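Camptothecin absent (DMSO only). Human TDP1-complemented DT40 knockout cells, 400 cells/well, 37 °C for minimum 48 hr; ATP measured via CellTiter-Glo, 30 min dark incubation, luminescence.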
D3 ag: D3 dopamine receptor (human) agonism. D3R DiscoveRx beta-arrestin cells, luminescence, 90 min. AID 652048. P35462. max activation, %. 410,000 tested, 0.58% active; in the data active = max activation above about 30%; note: 0% is about no effect
Target sequence (P35462 whole entry, looked up): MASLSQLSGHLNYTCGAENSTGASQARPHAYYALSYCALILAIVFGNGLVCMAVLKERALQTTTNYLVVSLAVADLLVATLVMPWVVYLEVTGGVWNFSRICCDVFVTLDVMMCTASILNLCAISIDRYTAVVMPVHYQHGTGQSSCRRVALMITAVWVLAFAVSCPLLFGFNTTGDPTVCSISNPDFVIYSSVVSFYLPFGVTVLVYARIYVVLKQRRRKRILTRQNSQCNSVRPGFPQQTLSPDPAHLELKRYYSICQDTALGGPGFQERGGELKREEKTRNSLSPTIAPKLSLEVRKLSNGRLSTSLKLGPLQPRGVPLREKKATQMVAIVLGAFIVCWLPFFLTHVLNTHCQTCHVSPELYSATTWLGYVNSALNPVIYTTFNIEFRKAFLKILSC
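Agonist-mode cell screen: cells plated at 1500/well and incubated overnight at 37 °C, then exposed to library compounds for 90 min at 37 °C. Detection reagent was added for 30–60 min at room temperature, and luminescence was read.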
IL1B secr inh: inhibitors of inflammasome signaling (IL-1 beta secretion). THP-1 LPS/ATP IL-1B secretion, AlphaLISA, 16 h; hits give low values. activity change, % at 57.5 µM. 360,000 tested, 4.7% active. AID 743279; in the data active = activity change below about -50%; inconclusive = mostly about -30% to -49%; note: % is set by controls: 0 for no effect and ±100 for the full control effect
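Secreted IL-1B measured by AlphaLISA bead assay after 16 h compound exposure of THP-1 cells; compounds (final up to 57.5 uM) added 1 h before LPS (250 ng/mL) and ATP (1.25 mM) stimulation; lower signal means less secretion.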
TDP1 cell CPT: growth inhibition of DT40 Tdp1-/-;hTDP1 cells with camptothecin (screen for TDP1 inhibitors); chicken DT40 Tdp1-/-;hTDP1 cells + 20 nM CPT, ATP luminescence, 48 h; Potency, µM (top dose mostly 46.2 µM), inactives show top-dose activity change, negative = growth inhibition, actives largely listed as inhibitors; 420,000 tested, 12% active; AID 686979; note: potency is the fitted concentration of half-maximal effect; % is set by controls: 0 for no effect and ±100 for the full control effect; nearly all actives have a fitted effect of over 55% in size
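Cell growth measured by CellTiter-Glo luminescence after a minimum 48 h, 37 C compound exposure with 20 nM CPT in Tdp1-knockout DT40 cells stably expressing hTDP1, seeded 400/well; qHTS titration format.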
DRD3 antagonist: blocks the human D3 dopamine receptor | P35462 | D3R cells, DiscoveRx beta-arrestin luminescence, antagonist mode; hits give low values | max response, negative = inhibition, % | 360,000 tested, 2.5% active; in the data active = max response below about -50%; inconclusive = no clear call, values can overlap the other calls; note: % is set by controls: 0 for no effect and ±100 for the full control effect
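Cells expressing the human receptor were seeded at 1500 cells/well, incubated overnight at 37 degrees C in 5% CO2, then exposed to library compounds with dopamine controls for 90 minutes at 37 degrees C before luminescent detection.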
ClpP mod: qHTS Assay for Activators of ClpP; purified B. subtilis ClpP, FRET peptide cleavage, 20 min; ATP-dependent Clp protease proteolytic subunit (Bacillus subtilis (strain 168)), P80244; Potency, µM (highest dose often 57.5 µM), inactives show at the highest dose activity change, negative = active; 340,000 tested, 1.9% active; active = well fitted falling curve with a large enough effect; inconclusive = small, poorly fitted or top-dose-only effect; inactive = no such curve, though single readings can be large or run the other way; note: potency is the fitted concentration of half-maximal effect; the source files actives as falling curves though it sought activators and does not explain the sign; nearly all actives have a fitted effect of over 65% in size
Target sequence (P80244 whole entry, looked up): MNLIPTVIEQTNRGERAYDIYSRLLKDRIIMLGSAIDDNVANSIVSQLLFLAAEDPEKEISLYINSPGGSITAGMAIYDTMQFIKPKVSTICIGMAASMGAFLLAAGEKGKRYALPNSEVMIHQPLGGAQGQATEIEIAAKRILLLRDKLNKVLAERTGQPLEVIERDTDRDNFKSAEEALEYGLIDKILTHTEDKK
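Buffer: 100 mM Tris/HCl pH8, 100 mM KCl, 0.05% low protease BSA, 2.5% glycerol, 0.01% Tween-20. ClpP 10 microg/mL final; 20 min RT; delta FRET normalized to ADEP and DMSO controls.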
Numbers without * were called inactive; ? = inconclusive; nt = not tested or not shown; [ ] = another dose, or the depositor's remark. Unless noted, calls come from the whole dose curve; as a rule, active = well fitted inhibition curve with a large enough effect; inconclusive = small, poorly fitted or top-dose-only effect; inactive = flat fitted curve, though single readings scatter.

SMILES	DT40 TDP1 no CPT	D3 ag	IL1B secr inh	TDP1 cell CPT	DRD3 antagonist	ClpP mod
CC(=O)C1=CCC(c2ccc(Br)cc2)N(S(=O)(=O)c2ccc(C)cc2)C1 (configuration not stated)	?	7	-52*	18µM*	22	0%
O=C(Cn1c(-c2cccs2)cc2cc(F)ccc21)N1CCCCC1	?	4	nt	?	nt	?
COc1ccc(CN2CCC(CO)(Cc3ccccc3C(F)(F)F)CC2)c(F)c1	18µM*	-16	?	16µM*	?	1%
COc1ccc(S(=O)(=O)N2CCC(C(=O)Nc3ccc(F)cc3)CC2)c2cccnc12	?	3	?	10%	-12	nt
CC(=O)NC12CC3CC(C1)CC(C(=O)N1CCN(S(=O)(=O)c4cccc([N+](=O)[O-])c4)CC1)(C3)C2	-2%	-5	14	?	-13	0%
CCN(CC)C(=O)CSc1nsc(SCC(=O)N(CC)CC)c1C#N	0%	-3	15	-2%	-55*	-1%
CCOC(=O)c1c(NC(=O)CCS(=O)(=O)c2ccccc2)sc2c1CCN(C)C2	16µM*	0	0	16µM*	1	-2%
CCOC(=O)N1CCC(NC(=O)CS(=O)Cc2nc(-c3ccc(Cl)cc3)oc2C)CC1 (configuration not stated)	15µM*	-4	5	?	12	-16%
NS(=O)(=O)c1ccc(NC(=O)COC(=O)c2ccc([N+](=O)[O-])s2)cc1	16%	-6	58	-23%	-5	1%
COc1ccc(N2CCN(C(=O)c3ccc(C)cc3)CC2)c([N+](=O)[O-])c1	?	-11	-4	?	-6	-3%
CCOC(=O)c1c(S(=O)(=O)N2CCCC(C(=O)N3CCN(c4cc(C)ccc4C)CC3)C2)c(C)n(C)c1C (configuration not stated)	9.2µM*	-3	nt	8.2µM*	nt	1%
Cc1ccc(-n2nc(CO)c(C(=O)NCCCCc3ccccc3)n2)cc1C	-18%	-4	nt	-16%	nt	25µM*
Cc1cccc(C(=O)Nc2ccc3nc(SCC(=O)N4CCc5ccccc54)sc3c2)c1	4.6µM*	0	nt	5.8µM*	nt	?
Cc1ccc(-n2ncc3c(=O)n(-c4ccc(C)c(C)c4)c(C)nc32)cc1	18µM*	4	0	?	10	-5%
OCCCCNc1cccc2ccccc12	-28%	2	35	?	13	16µM*
Nn1cnc2sc3c(c2c1=O)CCC3	-9%	-1	-14	-12%	15	-1%
CC1(C)Cc2c(sc3c2c(=N)n(Cc2ccco2)c(=O)n3CC(=O)Nc2cccc(Cl)c2)CO1	21µM*	-1	?	?	-8	-9%
CCc1ccc(N/C(SC)=C(/C#N)C(N)=O)cc1	?	-5	-17	?	7	0%
FC(F)(F)c1cccc(NC(=S)Nc2cccc(NC(=S)Nc3cccc(C(F)(F)F)c3)n2)c1	21µM*	-4	-86*	29µM*	-22	nt
O=S1(=O)c2ccc(Br)cc2N2CCC[C@@H]2CN1C1CC1	?	4	19	?	-7	-2%
CCNc1ncc2nc(-c3cc(F)cc(F)c3)c(=O)n(Cc3ccc(F)cc3)c2n1	1%	nt	nt	-4%	nt	nt
O=C(NNC(=O)c1cc(-c2ccccc2)nn1-c1ccccc1)c1ccccc1	?	-1	-97*	-11%	-8	-3%
Cc1nc2ncnn2c(N2CCCC(C(=O)Nc3ccccc3Br)C2)c1C (configuration not stated)	15µM*	4	8	?	3	-3%
CN(C)S(=O)(=O)c1ccc2c(c1)/C(=C/c1cc3c([nH]1)CCCC3)C(=O)N2	3.3µM*	-94	-11	4.6µM*	-86*	-1%
C=CCSc1nsc(NC(=O)Nc2ccc(F)cc2)n1	3.3µM*	-1	-88*	18µM*	0	nt
SMILES	DT40 TDP1 no CPT	D3 ag	IL1B secr inh	TDP1 cell CPT	DRD3 antagonist	ClpP mod
CCc1cc2c(=O)n(Cc3ccco3)c(SCC(=O)NC3CCS(=O)(=O)C3)nc2s1 (configuration not stated)	-27%	4	-8	?	-7	-6%
COc1ccc(OC(C)C(=O)N(C)Cc2nc(-c3ccc(OC)cc3)no2)cc1 (configuration not stated)	?	40*	25	?	2	-1%
c1ccc(-n2nnnc2SCc2cccc(CSc3nnnn3-c3ccccc3)n2)cc1	13µM*	4	-10	?	12	-4%
CCOC(=O)C1(Cc2cccc(OC)c2)CCN(Cc2ccccc2)CC1	?	-18	-26	?	-9	nt
Fc1ccc(COc2cccc(CNCc3ccncc3)c2)cc1	8.2µM*	34*	-11	?	15	1%
CCCCCCn1cc(C(=O)O)c(=O)c2ccccc21	-17%	2	-30	-2%	-63*	-1%
CCOC(=O)COc1c(OC)cc(Cl)cc1C1Nc2ccccc2C(=O)N1c1ccccc1 (configuration not stated)	-26%	0	13	-27%	-59*	28µM*
Cc1ccc(C)c(S(=O)(=O)N2CCN(c3nc(-c4cccnc4)nc4ccccc34)CC2)c1	6.5µM*	-23	0	8.2µM*	23	-12%
CCCOc1ccc(CC(=O)NCc2ccco2)cc1OC	-10%	6	9	20%	38	1%
CC(O)(c1cccnc1)c1nc(-c2cc(F)cc(F)c2)cs1 (configuration not stated)	?	11	-9	?	0	0%
CC(C)COc1ccc(-c2nn(-c3ccccc3)cc2/C=C2/SC(=S)N(CC(=O)O)C2=O)cc1	9.2µM*	0	-8	?	4	2%
Cc1nnc(NC(=O)CSc2ncnc3c2cnn3-c2ccccc2C)s1	-16%	6	0	4%	-63*	1%
Cc1cc(NC(=O)C2CCN(S(=O)(=O)c3ccc4[nH]c(=O)oc4c3)CC2)ccc1Br	?	2	nt	?	nt	-3%
CC(C)c1nc(=S)c2ccccc2[nH]1	18µM*	0	13	?	-12	0%
O=C1C2C3CC4C5C3C1C5C1(SCCS1)C42 (configuration not stated)	-4%	8	15	-4%	31	0%
CCCCn1c(N)c(N(CC(C)C)C(=O)C2CCCN(C(=O)c3ccc(Cl)cc3)C2)c(=O)[nH]c1=O (configuration not stated)	-25%	-15	0	-16%	-2	nt
